{"source": "PubChem BioAssay (Tox21)", "note": "Values joined by “and” are separate entries in the source; they are usually repeats but may differ in a detail not shown here. Identical values can stand only once. Inconclusive results are not listed. A structure can be active in one record and inactive in another. Active and inactive are the calls of the source. Calls follow the shape of the dose curve; as a rule, active = well fitted cell-killing curve with a large enough effect in the repeat runs; inconclusive = weak or mixed curves, or effect the other way; inactive = flat fitted curve, though single readings scatter. Residues, ends and D or L forms follow the SMILES beside them. % is scaled to controls: 0 for no effect and ±100 for the full control effect; potency is read from the fitted curve at half-maximal effect.", "data": [{"assay": "qHTS RealTime-Glo MT Cell Viability Assay in HEK293 cells - 40 hour (AID 1224874); also: nearly all actives have a fitted effect of over 50% in size", "settings": "RealTime-Glo luminescence; max response: stronger effect = lower value", "description": "U.S. Tox21 Program National Center for Advancing Translational Sciences [NCATS] NIH Chemical Genomics Center [NCGC] U.S. Environmental Protection Agency [EPA] National Institutes of Environmental Health Sciences [NIEHS] National Toxicology Program [NTP] U.S. Food and Drug Administration [FDA] Tox21 Assay Overview: Measure of cell viability is critical in the cell-base assay. Analysis of cell viability is necessary for the characterization of cell responses to cytotoxic drugs and environmental stress. A RealTime-Glo MT Cell Viability Assay to monitor cell viability in real time of continues cell culture during 40 hours of compound treatment was used to screen Tox21 10K library compounds in Hek293 cells. The RealTime-Glo MT Cell Viability Assay is a nonlytic, homogeneous, bioluminescent method to measure cell viability in real time using a simple, plate-based method. The assay involves adding NanoLuc luciferase and a cell-permeant prosubstrate to cells in culture. Viable cells reduce the proprietary prosubstrate to generate a substrate for NanoLuc luciferase. This substrate diffuses from cells into the surrounding culture medium, where it is rapidly used by the NanoLuc Enzyme to produce a luminescent signal. The signal correlates with the number of viable cells, making the assay well suited for cytotoxicity studies.\nTox21 Assay Protocol Summary: The mixture of Hek293 cell suspension and reagents were dispensed at 600cells/6 ul/well in 1536-well tissue culture treated black solid bottom plates using a Multidrop dispenser. After the assay plates were incubated at a 37 C/5% CO2 incubator for 5 hours, 23 nL of compounds dissolved in DMSO, positive and negative controls was transferred to the assay plate by a pintool work station. The plates were incubated at 37 C for 40 hours. The luminescence intensity were measured at 0h, 8h, 16h, 24h, 32h and 40h time points using ViewLux plate reader during compound treatment.", "values": [{"smiles": "CC(C)[C@@H]1CC[C@@H](C)C[C@H]1O", "max response": "3.82% (inactive) [middle of 5 runs]"}, {"smiles": "C1N2CN3CN1CN(C2)C3", "max response": "5.73% (inactive) and 6.94% (inactive) and 0.249% (inactive)"}, {"smiles": "Nc1ccc(S(=O)(=O)Nc2nccs2)cc1", "max response": "5.06% (inactive) [middle of 4 runs]"}, {"smiles": "CC(=O)NS(=O)(=O)c1ccc(N)cc1", "max response": "9.67% (inactive) and 1.24% (inactive) and 4.39% (inactive)"}, {"smiles": "CCCN(CCC)S(=O)(=O)c1ccc(C(=O)O)cc1", "max response": "-6.3% (inactive) and -3.84% (inactive) and 10.6% (inactive)"}, {"smiles": "NS(=O)(=O)c1cc(C(=O)O)c(NCc2ccco2)cc1Cl", "max response": "-14.3% (inactive) and -0.726% (inactive) and 2.65% (inactive)"}, {"smiles": "O=C(O)c1cccc([N+](=O)[O-])c1", "max response": "-2.27% (inactive) and 9.34% (inactive) and 3.61% (inactive)"}, {"smiles": "Cc1cc(=O)n(-c2ccccc2)n1C", "max response": "5.11% (inactive) and 3.11% (inactive) and 1.5% (inactive)"}, {"smiles": "Nc1ccn([C@H]2CC[C@@H](CO)O2)c(=O)n1", "max response": "5.91% (inactive) and 4.06% (inactive) and 6.95% (inactive)"}, {"smiles": "CC1(C)[C@@H]2CC[C@@]1(C)C(=O)C2", "max response": "4.23% (inactive) and 1.62% (inactive) and -1.8% (inactive)"}, {"smiles": "CCCCCCCCCCCCCCCC(=O)O", "max response": "-14.7% (inactive) and -1.54% (inactive) and -1.33% (inactive)"}, {"smiles": "Nc1ccc(O)c(C(=O)O)c1", "max response": "1.04% (inactive) and -2.7% (inactive) and 0.776% (inactive)"}, {"smiles": "NC(=O)c1ccccc1O", "max response": "0.307% (inactive) and -0.424% (inactive) and 11.5% (inactive)"}, {"smiles": "CCCCOC(=O)CC(CC(=O)OCCCC)(OC(C)=O)C(=O)OCCCC", "max response": "-6.55% (inactive) and -23.8% (inactive) and -22.3% (inactive)"}, {"smiles": "COC(=O)[C@H](Cc1ccccc1)NC(=O)[C@@H](N)CC(=O)O", "note": "(H-Asp-Phe-OMe)", "max response": "0.561% (inactive) and -0.312% (inactive) and -3.38% (inactive)"}, {"smiles": "CCCCC1C(=O)N(c2ccccc2)N(c2ccccc2)C1=O", "max response": "-7.32% (inactive) and -1.19% (inactive) and 8.39% (inactive)"}, {"smiles": "CCCNC(=O)NS(=O)(=O)c1ccc(Cl)cc1", "max response": "1.38% (inactive) and -0.751% (inactive) and 0.902% (inactive)"}, {"smiles": "COc1ccc2[nH]cc(CCNC(C)=O)c2c1", "max response": "-2.36% (inactive) and -20% (inactive) and 4.03% (inactive)"}, {"smiles": "O=c1ccc2ccccc2o1", "max response": "-0.397% (inactive) and 6.44% (inactive) and 2.9% (inactive)"}, {"smiles": "NC(=O)c1cnccn1", "max response": "-0.816% (inactive) and 11.3% (inactive) and 0.0586% (inactive)"}, {"smiles": "Cc1ccc(S(=O)(=O)NC(=O)NN2CCCCCC2)cc1", "max response": "3.5% (inactive) and 3.12% (inactive) and 7.81% (inactive)"}, {"smiles": "CCC1(c2ccccc2)C(=O)NCNC1=O", "max response": "-6.46% (inactive) and 0.966% (inactive) and 0.298% (inactive)"}, {"smiles": "CC(O)CN(CCN(CC(C)O)CC(C)O)CC(C)O", "note": "(stereo not given)", "max response": "2.34% (inactive) and 10.6% (inactive) and -2.16% (inactive)"}, {"smiles": "O=c1cc[nH]c(=S)[nH]1", "max response": "6.11% (inactive) and 3.88% (inactive) and 9.23% (inactive)"}, {"smiles": "O=S(=O)(O)NC1CCCCC1", "max response": "10.8% (inactive) and 12.2% (inactive) and -1.58% (inactive)"}, {"smiles": "C[C@]12C=CC(=O)C=C1CC[C@@H]1[C@@H]2[C@@H](O)C[C@@]2(C)[C@H]1CC[C@]2(O)C(=O)CO", "max response": "-4.22% (inactive) and -3.97% (inactive) and 0.449% (inactive)"}, {"smiles": "O=C(O)c1[nH]n(-c2ccc(S(=O)(=O)O)cc2)c(=O)c1N=Nc1ccc(S(=O)(=O)O)cc1", "max response": "-3.28% (inactive) and -13% (inactive) and 0.864% (inactive)"}, {"smiles": "O=C(c1ccccc1)C(O)c1ccccc1", "note": "(stereo not given)", "max response": "5.88% (inactive) and 18.1% (inactive) and 4.15% (inactive)"}, {"smiles": "C/C=C/c1ccc(OC)cc1", "max response": "-0.468% (inactive) [middle of 4 runs]"}, {"smiles": "OC(Cn1cncn1)(Cn1cncn1)c1ccc(F)cc1F", "max response": "7.44% (inactive) and 0.305% (inactive) and 5.93% (inactive)"}, {"smiles": "CC(=O)Nc1nnc(S(N)(=O)=O)s1", "max response": "3.91% (inactive) and 1.75% (inactive) and 9.79% (inactive)"}, {"smiles": "O=C(O)C(=O)O", "max response": "-1.98% (inactive) and 1.92% (inactive) and 0.465% (inactive)"}, {"smiles": "CC(O)CO", "note": "(stereo not given)", "max response": "-4.92% (inactive) and 4.28% (inactive) and 2.26% (inactive)"}, {"smiles": "O=C(O)c1cccnc1", "max response": "-0.0653% (inactive) [middle of 4 runs]"}, {"smiles": "CCOc1ccc(NC(=O)CC(C)O)cc1", "note": "(stereo not given)", "max response": "-0.988% (inactive) and -3.57% (inactive) and -1.9% (inactive)"}, {"smiles": "O=C(C1CCCCC1)N1CC(=O)N2CCc3ccccc3C2C1", "note": "(stereo not given)", "max response": "-18.7% (inactive)"}, {"smiles": "O=C(O)CCCCCCCC(=O)O", "max response": "2.75% (inactive) and 4.95% (inactive) and 3.91% (inactive)"}, {"smiles": "O=C1NC(=O)c2ccccc21", "max response": "3.82% (inactive) and -4.14% (inactive) and 5.86% (inactive)"}, {"smiles": "COc1c2occc2cc2ccc(=O)oc12", "Potency": "21.9 µM (active)", "max response": "-18.6% (inactive)"}]}]}
